Data as given in publication PMC5540273 (PLoS ONE, 2017).

Experiments:
Conditions in all cases: concentration: 1 μM, replicates: in singlicate; n = 1
PRKD3 = test system: PRKD3
PRKG1 = test system: PRKG1
PRKG2 = test system: PRKG2
PRKR = test system: T1, PRKR
T1 construct: gene EIF2AK2

PRKX = test system: PRKX
PRP4 = test system: PRP4
PYK2 = test system: T2, PYK2
T2 construct: gene PTK2B

QSK = test system: QSK
RAF1 = test system: RAF1
RET = test system: RET
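Also: KINOMEscan kinase panel screen.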

Row | Structure (SMILES) | %Inh (PRKD3) [%] | %Inh (PRKG1) [%] | %Inh (PRKG2) [%] | %Inh (PRKR) [%] | %Inh (PRKX) [%] | %Inh (PRP4) [%] | %Inh (PYK2) [%] | %Inh (QSK) [%] | %Inh (RAF1) [%] | %Inh (RET) [%]
1 | COc1cc(Nc2nccc(N3CCC(NS(=O)(=O)c4ccc(NC(C)=O)cc4)CC3)n2)cc(OC)c1OC [GSK1379825] | 0 | 5 | 0 | 0 | 15 | 18 | 37 | 20 | 60 | 30
2 | CN1CCN(Cc2ccc(NC(=O)Nc3ccc(N(C)c4ccnc(Nc5ccc(CS(C)(=O)=O)cc5)n4)cc3)cc2)CC1.Cl [GW827654] | 0 | 0 | 0 | 0 | 22 | 33 | 88 | 0 | 0 | 100
3 | NCCC(NC(=O)c1cc(Br)c(-c2ccnc3[nH]ccc23)s1)c1ccccc1.O=C(O)C(F)(F)F.O=C(O)C(F)(F)F (stereo not shown) [GSK1307810] | 35 | 97.5 | 98.2 | 17 | 96.9 | 76 | 0 | 0 | 9 | 36
4 | Fc1cc(Cl)ccc1Nc1ccnc2cc(-c3ccc(CN4CCSCC4)o3)ccc12 [GW560106] | 0 | 27 | 66 | 3 | 1 | 29 | 0 | 63 | 12 | 98.3
5 | O=C(Nc1n[nH]c2nc(-c3ccccc3O)ccc12)C1CC1 [SB-711880] | 0 | 0 | 28 | 10 | 1 | 0 | 4 | 33 | 0 | 0
6 | Nc1cccc(-c2ccc3c(N)n[nH]c3c2)c1 [GSK2193613] | 0 | 20 | 19 | 0 | 7 | 19 | 5 | 0 | 0 | 5
7 | Cl.O=C(Nc1ccc(Oc2ccc3[nH]c(NC(=O)c4ccco4)nc3c2)cc1)Nc1cc(C(F)(F)F)ccc1F [GW683134] | 37 | 12 | 0 | 0 | 20 | 27 | 10 | 0 | 94.7 | 99.9
8 | O=C(O)C(F)(F)F.O=c1[nH]ccc2nc(N[C@@H]3CCNC3)nc(Nc3cc(Cl)cc(Cl)c3)c12 [GSK2188764] | 96.5 | 61 | 98.5 | 76 | 95 | 63 | 98.8 | 38 | 0 | 51
9 | COc1ccc(NC(=O)c2ccoc2)cc1-c1ccc(C(=O)NCC2CC2)cc1 [GW810437] | 0 | 0 | 0 | 0 | 0 | 0 | 7 | 12 | 0 | 0
10 | COC(=O)Nc1nc2ccc(Oc3ccc(CC(=O)Nc4cc(C(F)(F)F)ccc4F)cc3)cc2[nH]1 [GW680903] | 18 | 0 | 0 | 0 | 2 | 32 | 0 | 0 | 86 | 97.7
11 | CC(=O)Nc1cn2nc(Oc3cccc(NC(=O)c4cccc(C(F)(F)F)c4)c3)ccc2n1 | 0 | 11 | 13 | 4 | 0 | 0 | 7 | 0 | 99.8 | 100
12 | COc1ccc(C2=C(Nc3cccc(O)c3)C(=O)NC2=O)cc1 [SB-390766] | 0 | 0 | 0 | 0 | 0 | 49 | 0 | 12 | 96.2 | 25
13 | Cc1ccc(O)cc1Nc1ccnc2cc(-c3ccc(CN4CCCCC4)o3)ccc12 [GW557777] | 95.1 | 0 | 0 | 1 | 0 | 0 | 5 | 41 | 7 | 100
14 | Fc1cc(Cl)ccc1Nc1ccnc2cc(-c3ccc(CN4CCOCC4)o3)ccc12 [GW560109] | 19 | 25 | 0 | 0 | 24 | 44 | 5 | 70 | 11 | 99.8
15 | CNc1nccc(-c2ccc3c(N)n[nH]c3c2)n1 [GSK2206003] | 35 | 25 | 76 | 8 | 53 | 32 | 12 | 0 | 0 | 80
16 | COc1cc(Nc2ccnc3cc(-c4ccncc4)ccc23)cc(OC)c1OC.Cl [GW494610] | 6 | 8 | 69 | 0 | 0 | 27 | 16 | 84 | 23 | 24
